# Assay results from ChEMBL document CHEMBL1157539, “Thousands of chemical starting points for antimalarial lead identification” (Nature, 2010).
# Tests used:
# Format in all cases: functional
# [1] = system: Plasmodium falciparum; assay: GSK_TCMDC: Inhibition of Plasmodium falciparum 3D7 in whole red blood cells, using parasite LDH activity as an index of growth. Test compounds present at 2uM
# [2] = system: Plasmodium falciparum; assay: GSK_TCMDC: Inhibition of Plasmodium falciparum Dd2 in whole red blood cells, using parasite LDH activity as an index of growth. Test compounds present at 2uM
# [3] = system: HepG2; assay: GSK_TCMDC: Percent inhibition of human HepG2 cell line. Test compounds present at 10uM.
compound,measurement,setting,value
Cn1cnc2c(Nc3ccncc3)nc(-c3ccc4c(c3)OCO4)nc21.O=C(O)C(F)(F)F,Inhibition,[1],96%
same,Inhibition,[2],2%
same,Inhibition,[3],19%
COc1ccc2nc3cc(Cl)ccc3c(Nc3ccc(Sc4ccc(Nc5c6ccc(Cl)cc6nc6ccc(OC)cc56)cc4)cc3)c2c1.Cl,Inhibition,[1],92%
same,Inhibition,[2],94%
same,Inhibition,[3],1%
CCCCn1c(SC(C)C)nc2c(c1=O)C1(CCCCC1)Cc1ccccc1-2,Inhibition,[1],99%
same,Inhibition,[2],60%
same,Inhibition,[3],1%
O=C(O)C(F)(F)F.O=S(=O)(NC1CCN(c2ccnc3cc(Cl)ccc23)C1)c1ccc(C(F)(F)F)cc1 (stereo not given),Inhibition,[1],100%
same,Inhibition,[2],98%
same,Inhibition,[3],20%
Cc1cccc(Cn2c(Cc3ccccc3)nnc2Sc2ccc([N+](=O)[O-])c(C#N)c2)c1,Inhibition,[1],91%
same,Inhibition,[2],3%
same,Inhibition,[3],17%
CC(C)(C)c1ccc(CNC(=O)c2ccc(CNC3CCC(N)CC3)s2)cc1 (stereo not given),Inhibition,[1],100%
same,Inhibition,[2],10%
same,Inhibition,[3],41%
O=S(=O)(c1ccccc1Cl)N1CCCCC(c2ccc(C(F)(F)F)cc2)=N1,Inhibition,[1],86%
same,Inhibition,[2],72%
same,Inhibition,[3],22%
O=C(Nc1ccc(OC2CCN(Cc3ccc(F)cc3)C2)c(Cl)c1)c1cccs1.O=C(O)C(F)(F)F (stereo not given),Inhibition,[1],98%
same,Inhibition,[2],97%
same,Inhibition,[3],21%
Cl.O=C1Nc2ccc3ncccc3c2/C1=C/Nc1ccc(N2CCN(CCO)CC2)cc1,Inhibition,[1],86%
same,Inhibition,[2],55%
same,Inhibition,[3],34%
COc1ccc(CNCCc2cccs2)cc1-c1ccc(S(=O)(=O)NCCN2CCCC2)s1.O=C(O)C(F)(F)F,Inhibition,[1],99%
same,Inhibition,[2],21%
same,Inhibition,[3],41%
